Source: PubChem BioAssay
Rows were chosen to be rich in hits. Some 8.7% of all compounds tested hit in one or more screens of this group.
Pf growth 96h = P. falciparum growth inhibition at 96 hour, primary screen for plastid delayed-death inhibitors | P. falciparum luciferase reporter growth, 96 h | Potency, µM (titrated, usually from 28.7 µM), for inactives: top-dose activity change, negative = inhibition, most hits filed as inhibitors | 320,000 compounds, 6.9% hits | AID 504834
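Compounds incubated with erythrocytes infected by luciferase-expressing P. falciparum (2% hematocrit, 0.05% parasitemia final) for 96 hours, 37 C in 5% CO2. Growth inhibition scored as decreased luciferase luminescence.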
Vaccinia mCherry = inhibitors of vaccinia virus infection (mCherry reporter signal); Vaccinia virus mCherry reporter infection, fluorescence; Potency, µM (doses to about 36.5 µM), inactives show top-dose activity change, negative = inhibition, usual class: inhibitors; 310,000 compounds, 0.63% hits; AID 720579; calls by dose curve; tested in A549 cells; also: nearly all actives have a fitted effect of over 35% in size
VACV Venus inh = inhibitors of vaccinia virus (Venus reporter); Vaccinia virus Venus reporter expression, fluorescence; Potency, µM (titrated, usually from 36.5 µM), for the others: top-dose activity change, negative = inhibition, most hits filed as inhibitors; 330,000 compounds, 0.46% hits; AID 720580; calls by dose curve; tested in A549 cells; also: nearly all actives have a fitted effect of over 30% in size
AMA1-RON2 inh = inhibitors of Plasmodium falciparum AMA1-RON2 interaction | Potency, µM (highest dose often 58.2 µM), inactives show top-dose activity change, negative = inhibition, hits mostly inhibitors | AlphaScreen AMA1-biotinylated RON2 peptide binding | 360,000 compounds, 0.2% hits;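 also: 0% = vehicle wells and -100% = peptide control; nearly all actives have a fitted effect of over 45% in size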
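AMA1 (3D7) with his tag at 25 nM final met compounds first, then biotinylated RON2 peptide at 25 nM; detection used donor plus acceptor beads, 10 µg/mL apiece, read by AlphaScreen after 30 min at room temperature.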
Pf growth 48h = P. falciparum growth inhibition at 48 hours (one generation). P. falciparum luciferase growth in erythrocytes, 48 h. Potency, µM (series often up to 28.7 µM), for inactives: at the top dose activity change, negative = inhibition, most hits filed as inhibitors. 310,000 compounds, 5.9% hits
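Firefly luciferase activity from engineered P. falciparum reports growth; inhibitors lower the luminescent signal. Cultures contained 2% hematocrit erythrocytes at 0.1% final parasitemia.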
Numbers without * were called inactive; i = inactive; ? = inconclusive; / = no result given; [ ] = dose if it differs, or a comment. Unless noted, calls follow the shape of the dose curve; as a rule, active = well fitted curve in the direction sought with a large enough effect; inconclusive = small, poorly fitted or top-dose-only effect, or another doubt; inactive = no such curve, though single readings can be large; an effect the other way counts as inactive or inconclusive. Unless noted, % is scaled to controls: 0 for no effect and ±100 for the full control effect; potency is read from the fitted curve at half-maximal effect.

SMILES	Pf growth 96h	Vaccinia mCherry	VACV Venus inh	AMA1-RON2 inh	Pf growth 48h
Cn1c(SCC(=O)N2CCCc3ccccc32)nnc1-c1c[nH]c2ccccc12	-12%	/	-26%	15%	13µM*
COc1ccc(/C=N/NC(=O)c2cc(C)oc2C)cc1OCc1ccccc1	-16%	?	7%	-1%	-15%
COC(=O)[C@]1(CC(C)C)N[C@H](c2ccc(-c3ccc(OC)cc3)cc2)[C@@H]2C(=O)N(C)C(=O)[C@@H]21	?	-14%	-19%	9%	?
C=Cc1ccc(Cn2c(C(=O)O)c(CNCc3ccccc3)c3ccc(C)cc32)cc1	/	?	13µM*	/	/
COc1ccc(CCC(=O)N2CCN(S(=O)(=O)c3ccc(OC(F)(F)F)cc3)CC2)cc1	12µM*	-7%	1%	-3%[11.6 µM]	9.3µM*
S=C(NC1CCCCC1)N1CCN(c2ccccn2)CC1	12µM*	-9%	-12%	-24%	-14%
Cc1ccc(CC(=O)NCc2nc(-c3cccc(C)c3)no2)cc1	/	-11%	-1%	/	/
S=C(Nc1ccccc1)Nc1nc2ccccc2n1CCOc1ccc(Cl)cc1	12µM*	?	?	?	7.4µM*
C=C(C)CNC(=S)N/N=C(\C)c1ccc(Cl)s1	?	-17%	-12%	8%	12µM*
CCNc1nc(C)nc2c1oc1ccccc12	0.66µM*	-1%	-10%	-6%	24%
Cc1ccc(N2CCN(S(=O)(=O)c3ccc(F)c(C(=O)Nc4ccc(Cl)cc4Cl)c3)CC2C)cc1 (configuration not stated)	/	-18%	-15%	/	/
Cc1ccc2cc(C)c3nnc(SCC(=O)N4CCCc5ccccc54)n3c2c1C	5.2µM*	/	/	/	9.3µM*
CCC(C)NC(=O)CSC1=Nc2ccccc2C2=NC(CC(=O)NCc3ccc(F)cc3)C(=O)N12 (configuration not stated)	?	/	/	4%	13µM*
CCN(C1CCCCC1)S(=O)(=O)c1ccc(OC)c(C)c1	11%	/	-14%	8%	-9%
CCN(CC)CCNC(=O)c1cc(-c2ccc(Br)s2)nc2ccccc12	2%	-14%[7.34 µM]	-7%[7.34 µM]	-2%	/
Cc1ccc2cccc(Oc3ncnc4scc(-c5ccc(Cl)cc5)c34)c2n1	10µM*	-9%	-15%	-19%	?
Cc1ccccc1/C(N)=N/OC(=O)N1c2ccccc2Sc2ccccc21	10µM*	/	/	-20%	?
CC(=O)Nc1nonc1-c1nc2ccccc2n1Cc1ccccc1Br	/	-24%	-18%	/	/
O=S(=O)(c1ccc(S(=O)(=O)N(Cc2ccc(F)cc2)C2CCCC2)cc1)N1CCCC1	/	/	-22%	26%	13µM*
O=C(Nc1ccccc1C(=O)Nc1ccccc1C(=O)NCc1ccco1)c1ccco1	/	i	-7%	-4%	8.3µM*
O=C(O)CSc1nc2ccccc2c(=O)[nH]1	34%	-15%	-17%	20%	/
CCOc1ccc(S(=O)(=O)n2ccc(C)n2)c2ccccc12	?	-10%	-2%	-11%	10µM*
Cc1cccc(C)c1NC(=O)CN1CCN(CCCC(c2ccc(F)cc2)c2ccc(F)cc2)CC1	4.5µM*	?	?	4%	12µM*
Cc1cc(C)c2nc(NNC(=O)c3ccc(S(=O)(=O)N4CCCC(C)C4)cc3)sc2c1 (configuration not stated)	2.3µM*	4µM*	?	40%	?
CCOc1ccccc1NC(=O)c1cc(-c2cc(OC)c(OC)c(OC)c2)nc2ccccc12	?	i	-10%	-16%	?
SMILES	Pf growth 96h	Vaccinia mCherry	VACV Venus inh	AMA1-RON2 inh	Pf growth 48h
CCOc1ccc2nc3cc(NCc4ccc(OC)cc4)ccc3c(N)c2c1	2.6µM*	/	/	0%	2.3µM*
CCc1c(C)nc2cc(-c3ccc(OC)c(OC)c3)nn2c1N1CCC(C)CC1	44%	i	-14%	-4%	7.4µM*
CCOC(=O)C1CCN(S(=O)(=O)c2ccc(NC(C)=O)c(Cl)c2)CC1	48%	-20%[7.34 µM]	-5%[7.34 µM]	-16%	48%
O=C(Nc1nccs1)[C@@H]1CC=C[C@@H]2CCN(Cc3ccc(Cl)c(Cl)c3)C(=O)[C@@H]21	/	-21%	-18%	/	/
COc1ccc2c(c1)C(=O)N1[C@H]3c4cc(Br)ccc4OC[C@@H]3[C@H](c3ccccc3)[C@]1(C)C(=O)N2	12µM*	-18%	?	-4%	?
Cc1ccc2[nH]c(CSc3nnc(NC(=O)COc4ccccc4Cl)s3)cc(=O)c2c1	/	-7%	-8%	/	/
CCOC(=O)c1c(S(=O)(=O)N2CCC(C(=O)Nc3ccccc3OC)CC2)c(C)n(CC)c1C	/	-6%	-5%	/	/
CCOC(=O)CCS(=O)(=O)c1nc(-c2ccccc2)cc(C(F)(F)F)n1	/	11µM*	?	-12%	13%
COc1cccc(C(=O)Nc2nc3nc(C)c(Cc4ccccc4)c(=O)n3[nH]2)c1	/	i	-1%	/	/
COc1cccc(NC(=O)Nc2ccc(Cc3ccncc3)cc2)c1	-25%	-18%	-24%	-5%	4%
CC1C(=NO)C(C)C(c2ccccc2)NC1c1ccccc1 (configuration not stated)	/	-16%	-11%	-9%	-36%
CC(C)C(c1nnnn1Cc1cccs1)N1CCN(C2CCCC2)CC1 (configuration not stated)	?	-14%	-10%	5%	-1%
C/C(=N\OCC(=O)Nc1ccccc1C(C)(C)C)c1ccc2c(c1)OCCO2	?	-12%	-16%	2%[11.6 µM]	9.3µM*
CCCSCCCNC(=O)C1CCN(c2nn3cc(-c4ccc(F)cc4)nc3s2)CC1	/	-26%	-30%	/	/
O=C(CCCN1C(=O)c2cccc3cccc(c23)C1=O)NC1CCS(=O)(=O)C1 (configuration not stated)	12µM*	-11%	-7%	-1%	?
CCOCC(=O)Nc1cc(S(=O)(=O)N2CCOCC2)ccc1N1CCCCC1	?	-3%	-5%	6%	0%
O=S(=O)(NCc1cccs1)c1ccc(Cl)s1	7.4µM*	/	/	1%	2%
COc1ccc(-n2c(C)cc(-c3csc(NC(=O)c4ccc(S(=O)(=O)N(C)C)cc4)n3)c2C)cc1	12µM*	i	-7%	27%	?
CS(=O)(=O)CCC(C(=O)OCc1ccc(Br)cc1)N1C(=O)c2ccccc2C1=O (configuration not stated)	20%	-10%	1%	-7%	-3%
COc1ccc(-n2c(C)cc(/C=C3\C(=N)N4N=C(CC(=O)N5CCOCC5)SC4=NC3=O)c2C)cc1	13µM*	/	/	-1%	13µM*
O=C(CSc1nc2nc3c(cc2c(=O)n1-c1ccccc1)CCCC3)Nc1cccc2ccccc12	5.9µM*	-2%	-13%	12%	5.9µM*
COC(=O)c1ccc(CSc2ccc3nnc(-c4ccc(F)cc4)n3n2)o1	?	/	/	-2%	?
COc1ccc2c(c1)c(CC(=O)Nc1ccc(C(C)=O)cc1)c(C)n2C(=O)c1ccc(Cl)cc1	-26%	-21%[7.34 µM]	-10%[7.34 µM]	0%	-20%
Cn1cnnc1SCC(=O)Nc1ccc(C#N)cc1	/	-5%	0%	/	/
